Test results from PubChem BioAssay AID1159580 (chemical genetic matrix, 2015).
Hit rate of the full screen: of about 5,500 compounds, about 2,000 (36%) were called active. Inconclusive results (about 18%) are left out. Rule as the data show it: active = normalized growth mostly below about 0.91 (no sharp cut-off); inconclusive = no clear call, values can overlap the other calls; inactive = mostly above about 0.92. This is one part of the list.

Assay: chemical genetic growth profiling, strain panel (AID 1159580);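 also: tested at 20 µM; growth read once vehicle control cultures reached saturation at 30 °C; 1 = growth at the plate median or of vehicle wells; lower values mean less growth of the strain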
Details: S. cerevisiae deletion strains, growth OD
[1] = locus YBR229C, strain ROT2, hits give low values
[2] = locus YCL061C, strain MRC1, hits give low values
[3] = locus YDL101C, strain DUN1, hits give low values
[4] = locus YEL061C, strain CIN8, hits give low values
[5] = locus YHR030C, strain SLT2, hits give low values
[6] = locus YJR075W, strain HOC1, hits give low values
[7] = locus YLR039C, strain RIC1, hits give low values
[8] = locus YMR307W, strain GAS1, hits give low values
[9] = locus YPL241C, strain CIN2, hits give low values

Measured: normalized growth

N#C/C(=C\N(CCS(=O)(=O)c1ccc(Cl)cc1)Cc1cccs1)S(=O)(=O)c1ccc(Cl)cc1
inactive: locus YAL013W, strain DEP1, hits give low values 0.999 | [1] 1.01 | [2] 1.02 | [3] 1 | locus YDR150W, strain NUM1, hits give low values 1.08 | [4] 0.973 | locus YGR078C, strain PAC10, hits give low values 1.01 | [5] 1.05 | locus YHR087W, strain rtc3, hits give low values 1.01 | locus YJR043C, strain POL32, hits give low values 1.03 | [6] 1.04 | locus YKL190W, strain CNB1, hits give low values 0.987 | [7] 1.06 | locus YLR058C, strain SHM2 (second series), hits give low values 1 | locus YLR085C, strain ARP6, hits give low values 0.943 | locus YLR262C, strain YPT6, hits give low values 1.06 | locus YML094W, strain GIM5, hits give low values 0.981 | locus YMR219W, strain ESC1, hits give low values 1 | locus YMR263W, strain SAP30, hits give low values 1.09 | [8] 1.08 | locus YNL153C, strain GIM3, hits give low values 1.03 | locus YNL298W, strain CLA4 (second series), hits give low values 0.947 | locus YNL322C, strain KRE1, hits give low values 0.996 | locus YNR030W, strain Alg12, hits give low values 1 | locus YPL055C, strain LGE1, hits give low values 1.13 | [9] 0.981 | locus YPR135W, strain CTF4, hits give low values 1.19

COc1c2c(cc3c1OCO3)C13C=C[C@H](OC)CC1N(C2)CC3O (stereo not given in full)
inactive: locus YAL021C, strain ccr4, hits give low values 0.966 | locus YAL026C, strain drs2, hits give low values 0.976 | locus YAL030W, strain snc1, hits give low values 0.996 | locus YBL061C, strain skt5, hits give low values 0.984 | locus YBR009C, strain hhf1, hits give low values 1 | locus YBR021W, strain FUR4, hits give low values 1.06 | locus YBR023C, strain chs3, hits give low values 0.981 | locus YBR171W, strain sec66, hits give low values 1 | [1] 1 | locus YBR231C, strain swc5, hits give low values 1 | locus YBR279W, strain paf1, hits give low values 0.963 | locus YCL011C, strain gbp2, hits give low values 0.969 | locus YCL016C, strain dcc1, hits give low values 0.955 | locus YCL029C, strain bik1, hits give low values 0.981 | [2] 0.979 | locus YCL069W, strain vba3, hits give low values 0.991 | locus YCR088W, strain abp1, hits give low values 0.991 | locus YDL005C, strain med2, hits give low values 0.976 | locus YDL035C, strain GPR1, hits give low values 1.03 | locus YDL040C, strain nat1, hits give low values 1 | locus YDL074C, strain BRE1, hits give low values 1.01 | [3] 0.985 | locus YDL185W, strain tfp1, hits give low values 0.961 | locus YDL192W, strain arf1, hits give low values 0.986 | locus YDR001C, strain nth1, hits give low values 0.988 | locus YDR069C, strain doa4, hits give low values 0.963 | locus YDR101C, strain arx1, hits give low values 1.01 | locus YDR137W, strain rgp1, hits give low values 0.953 | locus YDR159W, strain sac3, hits give low values 0.968 | locus YDR162C, strain NBP2, hits give low values 0.99 | locus YDR195W, strain ref2 0.966 | locus YDR297W, strain sur2, hits give low values 0.976 | locus YDR318W, strain mcm21, hits give low values 0.989 | locus YDR334W, strain swr1, hits give low values 0.978 | locus YDR335W, strain msn5, hits give low values 0.972 | locus YDR388W, hits give low values 0.983 | locus YDR392W, strain spt3, hits give low values 0.915 | locus YDR502C, strain sam2, hits give low values 0.988 | locus YEL003W, strain gim4, hits give low values 1 | locus YEL037C, strain rad23, hits give low values 0.983 | locus YEL061C, strain CIN8 (second series), hits give low values 0.984 | [4] 1 | locus YER015W, strain faa2, hits give low values 0.972 | locus YER016W, strain bim1, hits give low values 0.975 | locus YER110C, hits give low values 0.97 | locus YER111C, strain swi4, hits give low values 0.977 | locus YER155C, strain BEM2 (second series), hits give low values 1.05 | locus YER155C, strain BEM2, hits give low values 0.997 | locus YER167W, strain BCK2, hits give low values 0.998 | locus YFR010W, strain ubp6, hits give low values 1.02 | locus YGL078C, strain dbp3, hits give low values 0.975 | locus YGL086W, strain mad1, hits give low values 1 | locus YGL167C, strain pmr1, hits give low values 0.999 | locus YGL173C, strain kem1, hits give low values 1.01 | locus YGL227W, strain vid30, hits give low values 0.987 | locus YGL240W, strain doc1, hits give low values 1.04 | locus YGL248W, strain PDE1, hits give low values 0.999 | locus YGL253W, strain hxk2, hits give low values 0.963 | locus YGR135W, strain pre9, hits give low values 0.972 | locus YGR252W, strain gcn5, hits give low values 1.08 | locus YHR013C, strain ard1, hits give low values 0.956 | locus YHR027C, strain rpn1, hits give low values 0.989 | [5] 0.986 | locus YHR079C, strain IRE1 (second series), hits give low values 0.986 | locus YHR094C, strain hxt1, hits give low values 0.978 | locus YHR129C, strain ARP1, hits give low values 0.994 | locus YHR142W, strain chs7, hits give low values 0.951 | locus YHR200W, strain rpn10, hits give low values 0.992 | locus YIL066C, strain RNR3, hits give low values 1 | locus YIL073C, strain SPO22, hits give low values 0.94 | locus YIL125W, strain kgd1, hits give low values 0.984 | locus YIR030C, strain dcg1, hits give low values 0.97 | locus YJL092W, strain hpr5, hits give low values 0.982 | locus YJL095W, strain BCK1 (second series), hits give low values 0.972 | locus YJL095W, strain BCK1, hits give low values 0.975 | locus YJL115W, strain asf1, hits give low values 0.957 | locus YJL129C, strain trk1, hits give low values 0.95 | locus YJL134W, strain LCB3, hits give low values 0.99 | locus YJL154C, strain vps35, hits give low values 0.977 | locus YJL164C, strain tpk1, hits give low values 1.02 | locus YJL166W, strain qcr8, hits give low values 0.989 | locus YJL168C, strain set2, hits give low values 0.985 | locus YJL187C, strain SWE1 (second series), hits give low values 0.98 | locus YJL187C, strain SWE1, hits give low values 0.987 | [6] 1 | locus YKL009W, strain mrt4, hits give low values 0.992 | locus YKL068W, hits give low values 0.98 | locus YKL085W, strain MDH1 (second series), hits give low values 1 | locus YKL085W, strain MDH1, hits give low values 1 | locus YKL160W, strain elf1, hits give low values 0.95 | locus YKR001C, strain vps1, hits give low values 0.99 | locus YKR026C, strain gcn3, hits give low values 0.993 | locus YKR091W, strain srl3, hits give low values 0.978 | locus YLL001W, strain dnm1, hits give low values 0.996 | locus YLL026W, hits give low values 0.98 | locus YLL041C, strain sdh2, hits give low values 0.98 | locus YLR027C, strain aat2, hits give low values 0.996 | [7] 1 | locus YLR058C, strain SHM2, hits give low values 0.994 | locus YLR102C, strain apc9, hits give low values 0.988 | locus YLR221C, strain rsa3, hits give low values 1.04 | locus YLR258W, strain gsy2, hits give low values 0.981 | locus YLR262C, strain YPT6 (second series), hits give low values 1 | locus YLR268W, strain sec22, hits give low values 1.02 | locus YLR320W, strain mms22, hits give low values 1.02 | locus YLR342W, strain FKS1 (second series), hits give low values 1.08 | locus YLR342W, strain FKS1, hits give low values 0.988 | locus YLR357W, strain rsc2, hits give low values 0.981 | locus YLR370C, strain arc18, hits give low values 0.971 | locus YLR371W, strain rom2, hits give low values 0.957 | locus YLR384C, strain iki3, hits give low values 0.978 | locus YLR418C, strain cdc73, hits give low values 1.01 | locus YML016C, strain PPZ1, hits give low values 0.999 | locus YML032C, strain rad52, hits give low values 1 | locus YML120C, strain ndi1, hits give low values 1 | locus YML124C, strain tub3, hits give low values 0.982 | locus YMR058W, strain fet3, hits give low values 0.979 | locus YMR078C, strain ctf18, hits give low values 0.967 | locus YMR125W, strain sto1, hits give low values 0.98 | locus YMR129W, hits give low values 0.965 | locus YMR205C, strain PFK2, hits give low values 1.02 | locus YMR223W, strain ubp8, hits give low values 0.986 | locus YMR231W, strain pep5, hits give low values 0.993 | [8] 1.23 | locus YNL067W, strain RPL9B, hits give low values 0.974 | locus YNL071W, strain lat1, hits give low values 0.993 | locus YNL128W, strain TEP1, hits give low values 0.985 | locus YNL209W, strain ssb2, hits give low values 0.963 | locus YNL233W, strain BNI4, hits give low values 1.01 | locus YNL248C, strain rpa49, hits give low values 0.938 | locus YNL250W, strain rad50, hits give low values 0.983 | locus YNL271C, strain bni1, hits give low values 0.992 | locus YNL298W, strain CLA4, hits give low values 0.985 | locus YNL307C, strain MCK1, hits give low values 0.991 | locus YNL322C, strain KRE1 (second series), hits give low values 0.983 | locus YNR049C, strain mso1, hits give low values 0.954 | locus YNR052C, strain pop2, hits give low values 0.977 | locus YOL012C, strain htz1 0.827 | locus YOL147C, strain pex11, hits give low values 0.983 | locus YOR001W, strain rrp6, hits give low values 1.05 | locus YOR061W, strain CKA2, hits give low values 0.993 | locus YOR069W, strain VPS5, hits give low values 0.986 | locus YOR070C, strain gyp1, hits give low values 0.974 | locus YOR080W, strain dia2, hits give low values 0.964 | locus YOR083W, strain WHI5, hits give low values 0.928 | locus YOR106W, strain vam3, hits give low values 0.957 | locus YOR136W, strain idh2, hits give low values 0.992 | locus YOR144C, strain elg1, hits give low values 0.99 | locus YOR184W, strain ser1, hits give low values 1.04 | locus YOR265W, strain rbl2, hits give low values 0.99 | locus YOR270C, strain vph1, hits give low values 0.973 | locus YOR290C, strain snf2, hits give low values 0.956 | locus YOR316C, strain cot1, hits give low values 0.983 | locus YPL051W, strain arl3, hits give low values 0.963 | locus YPL078C, strain atp4, hits give low values 0.96 | locus YPL106C, strain sse1, hits give low values 0.984 | locus YPL240C, strain hsp82, hits give low values 0.992 | [9] 0.988 | locus YPR119W, strain clb2, hits give low values 0.981 | locus YPR141C, strain kar3, hits give low values 0.968 | locus YPR163C, strain tif3, hits give low values 0.996 | locus YPR167C, strain met16, hits give low values 0.981 | strain wtn01, hits give low values 1.01
